Inconclusive results are not listed. Activity calls are given as the source filed them. Calls come from the whole dose curve; as a rule, active = well fitted curve in the direction sought with a large enough effect; inconclusive = small, poorly fitted or top-dose-only effect, or another doubt; inactive = no such curve, though single readings can be large; an effect the other way counts as inactive or inconclusive.
Experiments:
NIH3T3 = assay: qHTS assay to identify novel small-molecules to repurpose for Merkel cell carcinoma treatment (AID 1296009); details: MCC and control cell lines, CellTiter-Glo viability, 72 h; at 44.8 µM (top of the series) unless noted; note: nearly all actives have a fitted effect of over 60% in size
Procedure, shortened: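 Cells were incubated with compound for 72 hr at 37 degree celsius before CellTiter-Glo addition. Luminescence was normalized with no-cell wells as full cytotoxicity and DMSO as baseline.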

C33A = assay: Primary qHTS to identify gynecologic anti-cancer compounds using libraries of approved drugs and bioactive compounds (AID 1345084); details: Gynecologic cancer cell panel viability, ATPlite luminescence, 48 h; series mostly up to 57.5 µM; note: nearly all actives have a fitted effect of over 55% in size
Procedure, shortened: (§1)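 Cells, 1,000 per well, were allowed to settle for 16 h at 37 C before compound addition. Five concentrations were tested for 48 h, and viability was read by ATPlite luminescence after 15 min at room temperature.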

CAOV3 = assay: as above; details: Gynecologic cancer cell panel viability, ATPlite luminescence, 48 h; series mostly up to 57.5 µM
Procedure, shortened: as §1

CASKI = assay: as above; details: Gynecologic cancer cell panel viability, ATPlite luminescence, 48 h; series mostly up to 57.5 µM
Procedure, shortened: as §1

Es-2 = assay: as above; details: Gynecologic cancer cell panel viability, ATPlite luminescence, 48 h; series mostly up to 57.5 µM
Procedure, shortened: as §1

HeLa = assay: as above; details: Gynecologic cancer cell panel viability, ATPlite luminescence, 48 h; series mostly up to 57.5 µM
Procedure, shortened: as §1

Hek293T = assay: as above; details: Gynecologic cancer cell panel viability, ATPlite luminescence, 48 h, control line for the selectivity index; series mostly up to 57.5 µM
Procedure, shortened: as §1

JEG-3 = assay: as above; details: Gynecologic cancer cell panel viability, ATPlite luminescence, 48 h; series mostly up to 57.5 µM
Procedure, shortened: as §1

OV90 = assay: as above; details: Gynecologic cancer cell panel viability, ATPlite luminescence, 48 h; series mostly up to 57.5 µM
Procedure, shortened: as §1

PA-1 = assay: as above; details: Gynecologic cancer cell panel viability, ATPlite luminescence, 48 h; series mostly up to 57.5 µM
Procedure, shortened: as §1

SKOV3 = assay: as above; details: Gynecologic cancer cell panel viability, ATPlite luminescence, 48 h; series mostly up to 57.5 µM
Procedure, shortened: as §1

Tov-21-G = assay: as above; details: Gynecologic cancer cell panel viability, ATPlite luminescence, 48 h; series mostly up to 57.5 µM
Procedure, shortened: as §1

Tov112D = assay: as above; details: Gynecologic cancer cell panel viability, ATPlite luminescence, 48 h; series mostly up to 57.5 µM
Procedure, shortened: as §1

Measured: Potency

Cn1cc(CCn2cnc(-c3cnn(C)c3)c2-c2ccc(C#N)cc2)cn1
inactive: NIH3T3 | C33A | CAOV3 | CASKI | Es-2 | HeLa | Hek293T | JEG-3 | OV90 | PA-1 | SKOV3 | Tov-21-G | Tov112D

O=C(O)[C@H](Cc1ccccc1)Oc1ccc(-c2ccccc2)cc1
inactive: NIH3T3 | C33A | CAOV3 | CASKI | Es-2 | HeLa | Hek293T | JEG-3 | OV90 | PA-1 | SKOV3 | Tov-21-G | Tov112D

C=C[C@]1(C)C[C@@H](OC(=O)CSC2C[C@H]3CC[C@@H](C2)N3C)[C@]2(C)[C@H](C)CC[C@]3(CCC(=O)[C@H]32)[C@@H](C)[C@@H]1O (stereo partly specified)
inactive: NIH3T3 | C33A | CAOV3 | CASKI | Es-2 | HeLa | Hek293T | JEG-3 | OV90 | PA-1 | SKOV3 | Tov-21-G | Tov112D

CC(=O)O[C@@H]1C(=O)C(C)=C(CCC(C)CC(=O)O)[C@@]2(C)CCCC(C)(C)C12 (stereo partly specified)
inactive: NIH3T3 | C33A | CAOV3 | CASKI | Es-2 | HeLa | Hek293T | JEG-3 | OV90 | PA-1 | SKOV3 | Tov-21-G | Tov112D

C=C1[C@H]2CCC3[C@]4(C)CCC[C@@](C)(C(=O)O)C4CC[C@]3(C2)[C@H]1OC(C)=O (stereo partly specified)
inactive: NIH3T3 | C33A | CAOV3 | CASKI | Es-2 | HeLa | Hek293T | JEG-3 | OV90 | PA-1 | SKOV3 | Tov-21-G | Tov112D

C=C1C(=O)O[C@@H]2C[C@]3(C)[C@@H](CCC(C)=O)[C@@H]3C[C@H]12
inactive: NIH3T3 | C33A | CAOV3 | CASKI | Es-2 | HeLa | Hek293T | JEG-3 | OV90 | PA-1 | SKOV3 | Tov-21-G | Tov112D

C/C(=C\CCC(C)C1CC(O)C2(C)C3CCC4C(C)(C)C(OC5OCC(O)C(O)C5O)CCC45CC35CC(O)C12C)C(=O)O (stereo unspecified)
inactive: NIH3T3 inactive [at 17.4 µM] | C33A | CAOV3 | CASKI | Es-2 | HeLa | Hek293T | JEG-3 | OV90 | PA-1 | SKOV3 | Tov-21-G | Tov112D

OC[C@@]1(O)CO[C@H](OC[C@H]2O[C@@H](OC(CCCCc3ccc(O)cc3)CCc3ccc(O)cc3)[C@H](O[C@H]3OC[C@](O)(CO)[C@H]3O)[C@@H](O)[C@@H]2O)[C@@H]1O (stereo partly specified)
inactive: NIH3T3 inactive [at 17.4 µM] | C33A | CAOV3 | CASKI | Es-2 | HeLa | Hek293T | JEG-3 | OV90 | PA-1 | SKOV3 | Tov-21-G | Tov112D

Nc1ncnc2c1c(COc1cccc(Cl)c1)nn2C1CCOCC1
inactive: NIH3T3 | C33A | CAOV3 | CASKI | Es-2 | HeLa | Hek293T | JEG-3 | OV90 | PA-1 | SKOV3 | Tov-21-G | Tov112D

Cc1ccccc1-c1cc(N2CCN(C)CC2)ncc1N(C)C(=O)C(C)(C)c1cc(C(F)(F)F)cc(C(F)(F)F)c1
inactive: NIH3T3 | C33A | CAOV3 | CASKI | Es-2 | HeLa | Hek293T | JEG-3 | OV90 | PA-1 | SKOV3 | Tov-21-G | Tov112D

CC1(C)C[C@H](O)C[C@@]2(C)[C@H]1[C@H](O)C=C1COC(=O)[C@@]12O
inactive: NIH3T3 | C33A | CAOV3 | CASKI | Es-2 | HeLa | Hek293T | JEG-3 | OV90 | PA-1 | SKOV3 | Tov-21-G | Tov112D

C[C@]1(OC(=O)/C=C\c2ccc(O)cc2)C[C@@H](O)[C@]2(O)C=CO[C@@H](O[C@@H]3O[C@H](CO)[C@@H](O)[C@H](O)[C@H]3O)C12 (stereo partly specified)
inactive: NIH3T3 inactive [at 17.4 µM] | C33A | CAOV3 | CASKI | Es-2 | HeLa | Hek293T | JEG-3 | OV90 | PA-1 | SKOV3 | Tov-21-G | Tov112D

From PubChem BioAssay (NCATS)
